# Experimental data as given in PubChem BioAssay (EPA / NIEHS).
# Where “and” joins values, the source holds several entries; their conditions need not be identical. Equal values may be shown once. Where a structure was tested more than once in an assay, its records may differ in their call. Calls of active or inactive are those of the source. How the source made its calls: active means hit-call score of the fitted dose curve at least 0.9, where 1 is the maximum; inactive means score below 0.9.
# Molecular target: Cellular tumor antigen p53 (Homo sapiens) (UniProt P04637)
# Experiment: ATG_p53_CIS: Attagene CIS-FACTORIAL HepG2 Assay for human p53 Transcription Factor (AID 2282994)
# Settings: HepG2 p53 cis-element reporter, Attagene mRNA; actives raise or lower the signal
# Protocol: ATG_CIS is a cell-based, multiplexed-readout assay that uses HepG2, a human liver cell line, with measurements taken at 24 hours after chemical dosing in a 24-well plate.ATG_p53_CIS is one of 52 assay component(s) measured or calculated from the ATG_CIS assay. It is designed to make measurements of mRNA induction, a form of inducible reporter, as detected with fluorescence intensity signals by Reverse transcription polymerase chain reaction (RT-PCR) and Capillary electrophoresis technology.Data from the assay component ATG_p53_CIS was analyzed into 1 assay endpoint. This assay endpoint, ATG_p53_CIS, was analyzed with bidirectional fitting relative to DMSO as the negative control and baseline of activity. Using a type of inducible reporter, measures of mRNA for gain or loss-of-signal activity can be used to understand the reporter gene at the transcription factor-level as they relate to the gene TP53. Furthermore, this assay endpoint can be referred to as a primary readout, because this assay has produced multiple assay endpoints where this one serves a reporter gene function. To generalize the intended target to other relatable targets, this assay endpoint is annotated to the dna binding intended target family, where the subfamily is tumor suppressor.
# Human liver HepG2 cells are transiently transfected with multiple reporter transcription units (MRTUs) in 6-well plates using FuGene 6 reagent (Roche; 3 ml FuGene/1 mg DNA). The MRTU constructs are regulated by a cis-regulating element (promoter). […] A major difference between the CIS and TRANS system is that in CIS activities of endogenous TFs are measured, whereas the TRANS assay evaluates changes in activities of exogenous, chimeric NR-Gal4 proteins. […] At the end of 24 hour incubation, total RNA was isolated using TriZol reagent (Invitrogen). The isolated RNA is then reverse-transcribed using oligo(dT) primer and Mo-MLV reverse transcriptase (Invitrogen) with DNAse I (Ambion) treatment for 30 min. The one-tenth of the produced cDNA was amplified by PCR using Taq DNA polymerase (Invitrogen) and two reporter sequence-specific primers. The PCR products were fluorescently labeled by primer extension with 6-arboxyfluorescein (6-FAM) 5'-labeled reporter sequence-specific primer (2 min at 95 C, 20 s at 68 C and 10 min at 72 C) and these products were digested with 5U of HpaI (New England Biolabs) for 2h at 37 C. The fragments were purified using Qiaquick PCR columns (Qiagen), analyzed on an ABI 3130xL genetic analyzer (Applied Biosystems) with peak positions identified by using a set of X-rhodamine (ROX)-labeled MapMarker1000 molecular weight standards (BioVentures). The raw capillary electrophoresis data was processed using Attagraph software (Attagene).
# Chain of Cellular tumor antigen p53 (Homo sapiens) (P04637 whole entry, looked up): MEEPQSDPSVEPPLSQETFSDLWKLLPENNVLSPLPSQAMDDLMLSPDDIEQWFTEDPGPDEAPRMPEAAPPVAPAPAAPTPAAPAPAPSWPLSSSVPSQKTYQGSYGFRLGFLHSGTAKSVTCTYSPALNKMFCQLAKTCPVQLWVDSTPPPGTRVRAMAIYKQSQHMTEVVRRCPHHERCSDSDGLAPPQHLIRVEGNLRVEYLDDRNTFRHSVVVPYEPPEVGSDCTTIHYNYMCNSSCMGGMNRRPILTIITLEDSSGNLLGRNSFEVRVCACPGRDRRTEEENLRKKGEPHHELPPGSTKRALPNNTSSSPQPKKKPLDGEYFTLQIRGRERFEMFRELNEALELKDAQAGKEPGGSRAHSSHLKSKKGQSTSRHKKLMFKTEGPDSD
Structure (SMILES),outcome,AC50
OC[C@@H](O)[C@H](O)[C@@H](O)[C@@H](O)CO,inactive,–
CCCCCC1CCC(=O)O1 (stereo not given),inactive,–
CCCCOC(=O)C(C)OC(=O)CCC (stereo not given),inactive,–
O=c1cc(-c2ccc(O)cc2)oc2cc(O)cc(O)c12,inactive,–
CNC(=C[N+](=O)[O-])NCCSCc1ccc(CN(C)C)o1,inactive,–
Nc1ccc(O)c(N)c1,inactive,–
Brc1cc(Br)cc(Br)c1,inactive,–
CC(=O)C1=C(C)[C@@H]2C[C@@]3(C1)[C@H](C)CC[C@H]3C2(C)C,–,100 µM (active)
C[C@]12CC[C@@H]3c4ccc(O)cc4CC[C@H]3[C@@H]1CC[C@@H]2O,inactive,19.8 µM (active) and 21.3 µM (active) and 12.8 µM (active)
Nc1ccc(N)c([N+](=O)[O-])c1,inactive,–
NC(N)=S,inactive,–
CC(=O)c1ccc2ccccc2c1,inactive,–
CC(=O)N(C)C,inactive,–
[Cu+],inactive,–
O=C(c1ccc(OCCN2CCCCC2)cc1)c1c(-c2ccc(O)cc2)sc2cc(O)ccc12,inactive,9.07 µM (active) and 14.9 µM (active) and 15.1 µM (active)
O=C(O)C1=NN(c2ccc(S(=O)(=O)O)cc2)C(=O)C1,inactive,–
CC(=O)CCC=C(C)CCC=C(C)C,inactive,–
CCC(C)C1CCCCC1=O (stereo not given),inactive,–
CCCc1ccc(N)cc1,inactive,–

Structure (SMILES),outcome,AC50
CC(C)C(=O)OCC=Cc1ccccc1,inactive,–
CCC(C)(C)c1cc(O)c(C(C)(C)CC)cc1O,–,33.4 µM (active)
CCCCCCCCCCCCS,inactive,–
CCOC(=O)COC(=O)c1ccccc1C(=O)OCC,inactive,–
CC/C=C\CCOC(=O)C(C)C,inactive,–
CCCCCCC(C)O (stereo not given),inactive,–
CC1(C)[C@H](C=C(Cl)Cl)[C@H]1C(=O)OCc1cccc(Oc2ccccc2)c1,inactive,–
CC=CC(=O)C1=C(C)C=CCC1(C)C,inactive,–
COc1ccc2[nH]cc(CCNC(C)=O)c2c1,inactive,–
OCCCO,inactive,–
COC(=O)c1ccc(C(=O)OC)cc1,inactive,–
NC(N)=NC(N)=NCCc1ccccc1,inactive,–
CC(C)Cc1ccccc1,inactive,–
CCCCCC1C(=O)CCC1CC(=O)OC (stereo not given),inactive,–
CCC=C(C)C=O,inactive,–
O=C(O)c1ccco1,inactive,–
O=Cc1ccccc1O,inactive,–
C=CC(=O)OCCCCCC,inactive,–
[Cl][Dy]([Cl])[Cl],inactive,–
